Measured values taken from PubChem BioAssay (NCATS).
Results filed as inconclusive are left out. Activity calls are given as the source filed them. Calls come from the whole dose curve; as a rule, active = well fitted inhibition curve with a large enough effect; inconclusive = small, poorly fitted or top-dose-only effect; inactive = flat fitted curve, though single readings scatter.

Key:
[1] = tested on: CP269; experiment: qHTS profiling for inhibitors of Plasmodium falciparum proliferation (AID 504749); note: nearly all actives have a fitted effect of over 60% in size; details: P. falciparum in erythrocytes, SYBR Green DNA, 72 h; series mostly up to 28.7 µM
Summary of the method: (§1)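 Each compound contacts P. falciparum-infected red blood cells for 72 h at 37 C; lysis buffer (Tris, EDTA, saponin, Triton X, SYBR Green I) is added and fluorescence measured next morning; values normalized to controls.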

[2] = tested on: CP286; experiment: as above; details: P. falciparum in erythrocytes, SYBR Green DNA, 72 h; series mostly up to 28.7 µM
Summary of the method: as §1

[3] = tested on: CP291; experiment: as above; details: P. falciparum in erythrocytes, SYBR Green DNA, 72 h; series mostly up to 28.7 µM
Summary of the method: as §1

[4] = tested on: CP297; experiment: as above; details: P. falciparum in erythrocytes, SYBR Green DNA, 72 h; series mostly up to 28.7 µM
Summary of the method: as §1

[5] = tested on: CP305; experiment: as above; details: P. falciparum in erythrocytes, SYBR Green DNA, 72 h; series mostly up to 28.7 µM
Summary of the method: as §1

[6] = tested on: CP315; experiment: as above; details: P. falciparum in erythrocytes, SYBR Green DNA, 72 h; series mostly up to 28.7 µM
Summary of the method: as §1

[7] = tested on: CP325; experiment: as above; details: P. falciparum in erythrocytes, SYBR Green DNA, 72 h; series mostly up to 28.7 µM
Summary of the method: as §1

[8] = tested on: CP329; experiment: as above; details: P. falciparum in erythrocytes, SYBR Green DNA, 72 h; series mostly up to 28.7 µM
Summary of the method: as §1

[9] = tested on: CP335; experiment: as above; details: P. falciparum in erythrocytes, SYBR Green DNA, 72 h; series mostly up to 28.7 µM
Summary of the method: as §1

[10] = tested on: DFO2036; experiment: as above; details: P. falciparum in erythrocytes, SYBR Green DNA, 72 h; series mostly up to 28.7 µM
Summary of the method: as §1

[11] = tested on: DIV14; experiment: as above; details: P. falciparum in erythrocytes, SYBR Green DNA, 72 h; series mostly up to 28.7 µM
Summary of the method: as §1

[12] = tested on: DIV17; experiment: as above; details: P. falciparum in erythrocytes, SYBR Green DNA, 72 h; series mostly up to 28.7 µM
Summary of the method: as §1

[13] = tested on: DIV30; experiment: as above; details: P. falciparum in erythrocytes, SYBR Green DNA, 72 h; series mostly up to 28.7 µM
Summary of the method: as §1

[14] = tested on: Dd2; experiment: as above; details: P. falciparum in erythrocytes, SYBR Green DNA, 72 h; series mostly up to 28.7 µM
Summary of the method: as §1

[15] = tested on: ECU; experiment: as above; details: P. falciparum in erythrocytes, SYBR Green DNA, 72 h; series mostly up to 28.7 µM
Summary of the method: as §1

[16] = tested on: FAB9; experiment: as above; details: P. falciparum in erythrocytes, SYBR Green DNA, 72 h; series mostly up to 28.7 µM
Summary of the method: as §1

[17] = tested on: GB4; experiment: as above; details: P. falciparum in erythrocytes, SYBR Green DNA, 72 h; series mostly up to 28.7 µM
Summary of the method: as §1

[18] = tested on: HB3; experiment: as above; details: P. falciparum in erythrocytes, SYBR Green DNA, 72 h; series mostly up to 28.7 µM
Summary of the method: as §1

[19] = tested on: ICS; experiment: as above; details: P. falciparum in erythrocytes, SYBR Green DNA, 72 h; series mostly up to 28.7 µM
Summary of the method: as §1

[20] = tested on: JCK; experiment: as above; details: P. falciparum in erythrocytes, SYBR Green DNA, 72 h; series mostly up to 28.7 µM
Summary of the method: as §1

[21] = tested on: N140; experiment: as above; details: P. falciparum in erythrocytes, SYBR Green DNA, 72 h; series mostly up to 28.7 µM
Summary of the method: as §1

[22] = tested on: P93_24; experiment: as above; details: P. falciparum in erythrocytes, SYBR Green DNA, 72 h; series mostly up to 28.7 µM
Summary of the method: as §1

[23] = tested on: P94_40; experiment: as above; details: P. falciparum in erythrocytes, SYBR Green DNA, 72 h; series mostly up to 28.7 µM
Summary of the method: as §1

[24] = tested on: PAD; experiment: as above; details: P. falciparum in erythrocytes, SYBR Green DNA, 72 h; series mostly up to 28.7 µM
Summary of the method: as §1

[25] = tested on: PC15; experiment: as above; details: P. falciparum in erythrocytes, SYBR Green DNA, 72 h; series mostly up to 28.7 µM
Summary of the method: as §1

[26] = tested on: PC26; experiment: as above; details: P. falciparum in erythrocytes, SYBR Green DNA, 72 h; series mostly up to 28.7 µM
Summary of the method: as §1

[27] = tested on: PC49; experiment: as above; details: P. falciparum in erythrocytes, SYBR Green DNA, 72 h; series mostly up to 28.7 µM
Summary of the method: as §1

[28] = tested on: SC27B; experiment: as above; details: P. falciparum in erythrocytes, SYBR Green DNA, 72 h; series mostly up to 28.7 µM
Summary of the method: as §1

[29] = tested on: TAB109; experiment: as above; details: P. falciparum in erythrocytes, SYBR Green DNA, 72 h; series mostly up to 28.7 µM
Summary of the method: as §1

[30] = tested on: TAB113; experiment: as above; details: P. falciparum in erythrocytes, SYBR Green DNA, 72 h; series mostly up to 28.7 µM
Summary of the method: as §1

[31] = tested on: TAB165; experiment: as above; details: P. falciparum in erythrocytes, SYBR Green DNA, 72 h; series mostly up to 28.7 µM
Summary of the method: as §1

[32] = tested on: W2; experiment: as above; details: P. falciparum in erythrocytes, SYBR Green DNA, 72 h; series mostly up to 28.7 µM
Summary of the method: as §1

[33] = tested on: astro; experiment: Drug repurposing screens with cells derived from glioblastoma tumor samples (AID 1345199); details: viability, ATP luminescence, 48 h; series mostly up to 45.9 µM; note: nearly all actives have a fitted effect of over 40% in size
Summary of the method: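 Primary testing used CD133+ neurospheres from four GBM patients, seven concentrations, 48 h exposure and ATP-based viability; confirmation added three slower-growing patient lines.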

Measured: Potency
Potency is the fitted concentration of half-maximal effect.

CCCCCCCCCC[N+](C)(C)CCCCCCCCCC
active: [1] 4.78 µM | [2] 2.51 µM | [3] 5.36 µM | [4] 6.75 µM | [5] 5.36 µM | [6] 16.9 µM | [7] 5.36 µM | [8] 6.75 µM | [9] 6.75 µM | [10] 5.01 µM | [11] 3.01 µM | [12] 3.01 µM | [13] 8.49 µM | [14] 8.91 µM | [15] 5.01 µM | [16] 5.01 µM | [17] 3.38 µM | [18] 7.94 µM | [19] 2 µM | [20] 10 µM | [21] 7.08 µM | [22] 5.01 µM | [23] 6.31 µM | [24] 8.91 µM | [25] 3.55 µM | [26] 5.36 µM | [27] 10 µM | [28] 5.01 µM | [29] 6.31 µM | [30] 5.01 µM | [31] 7.08 µM | [32] 1.51 µM | [33] 4.47 µM
